The record followed here is PubChem BioAssay.

Calls of active or inactive are those of the source.

One experiment has as its target Albumin (Bos taurus) (UniProt P02769). Description: compounds binding labelled BSA control protein – biochemical, small-molecule microarray, Alexa647 label, 635/667 nm fluorescence, artefact control for SMM control protein annotation, profiling panel (AID 1118).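 Further: score merges 667 nm emission intensity and signal-to-noise per printed compound spot.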 Particulars: BSA-A647 binding, fluorescence 635 nm, higher = more signal.
Experiment [1] in a line: probe aXIP binding to arrayed compounds – biochemical, NeuroSMM set, 635/667 nm fluorescence, primary screen (AID 1119).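 Further: probe is the protein aXip251-270 applied at 1 µg/mL to compound-printed slides; binding of probe to printed compounds measured as 667 nm fluorescence plus signal to noise.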 As to conditions: small-molecule microarray, higher = more signal, called active from +8 up or from −8 down.
Experiment [2] can be described thus: probe aNOTCH3 binding on compound microarray – biochemical, small-molecule microarray, 635/667 nm fluorescence, primary screen (AID 1120).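 Further: probe is a biotin-tagged antibody raised against NOTCH3 rather than NOTCH3 protein; score merges spot fluorescence near 667 nm with spot signal to noise.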 As to conditions: higher = more signal.
Experiment [3] can be described thus: probe aNOTCH2 binding on compound microarray – biochemical, small-molecule microarray, 635/667 nm fluorescence, primary screen (AID 1121).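 Further: score merges feature fluorescence read at 667 nm with its signal to noise.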 As to conditions: higher = more signal.
Experiment [4] deals with Carbonic anhydrase 2 (Homo sapiens) (UniProt P00918). Description: compounds binding carbonic anhydrase 2 – biochemical, small-molecule microarray, Alexa647-labelled CAII, profiling panel (AID 1122). Particulars: CAII-A647 binding fluorescence, higher = more signal.
The nature of experiment [5]: COS7 lysate on small-molecule microarray, probe aHis, 635 nm (AID 1123).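 Further: z-score combines 667nm fluorescence intensity with signal-to-noise per printed compound spot.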 Particulars: COS7 cell lysate, fluorescence, higher = more signal.
A short description of experiment [6]: probe aLAP1 signal on lysate-treated microarray – cell lysate, small-molecule microarray, COS7 lysate, primary screen (AID 1124).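 Further: lysate comes from COS7 cells expressing LAP1 and is applied at 0.3 µg/mL; score merges spot fluorescence near 667 nm with signal-to-noise over triplicate slides.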 As to conditions: probe aLAP1, fluorescence, higher = more signal.
In another experiment the test system is Sam68 (KHDRBS1). As to the kind of experiment: compounds binding KHDRBS1 protein – biochemical, small-molecule microarray, 635 nm fluorescence, primary screen (AID 1125).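 Further: score merges 667 nm channel intensity with signal to noise over triplicate slides.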 As to conditions: higher = more signal.
For experiment [7], the system named is Chordin-like protein 2 (CHRDL2). As to the kind of experiment: compounds binding chordin-like 2 – biochemical, small-molecule microarray, 635 nm fluorescence, primary screen (AID 1126).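 Further: printed compound slides probed with Chrdl2 protein at 4 µg/mL for 1 h at 4 C; score merges 667 nm emission intensity with signal to noise over three replicate slides.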 As to conditions: fluorescence 635 nm, higher = more signal.
The target of experiment [8] is Concanavalin-A (Canavalia ensiformis) (UniProt P02866). Description: compounds binding concanavalin A lectin – biochemical, small-molecule microarray, Alexa647 label, 635 nm, artefact control for SMM control protein annotation, primary screen (AID 1127).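 Further: z combines 667 nm emission intensity with signal-to-noise across three replicate slides.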 Particulars: ConA-A647 binding fluorescence, higher = more signal.
Chain of Concanavalin-A (Canavalia ensiformis) (P02866 whole entry, looked up): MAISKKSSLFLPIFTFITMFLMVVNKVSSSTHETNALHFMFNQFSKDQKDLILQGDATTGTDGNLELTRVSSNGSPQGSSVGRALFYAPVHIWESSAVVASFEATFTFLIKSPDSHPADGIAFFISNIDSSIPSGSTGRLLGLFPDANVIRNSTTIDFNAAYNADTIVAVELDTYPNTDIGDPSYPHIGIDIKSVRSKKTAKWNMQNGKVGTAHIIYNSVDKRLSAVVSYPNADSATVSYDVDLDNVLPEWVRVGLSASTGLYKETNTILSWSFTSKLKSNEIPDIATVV

Chain of Albumin (Bos taurus) (P02769 whole entry, looked up): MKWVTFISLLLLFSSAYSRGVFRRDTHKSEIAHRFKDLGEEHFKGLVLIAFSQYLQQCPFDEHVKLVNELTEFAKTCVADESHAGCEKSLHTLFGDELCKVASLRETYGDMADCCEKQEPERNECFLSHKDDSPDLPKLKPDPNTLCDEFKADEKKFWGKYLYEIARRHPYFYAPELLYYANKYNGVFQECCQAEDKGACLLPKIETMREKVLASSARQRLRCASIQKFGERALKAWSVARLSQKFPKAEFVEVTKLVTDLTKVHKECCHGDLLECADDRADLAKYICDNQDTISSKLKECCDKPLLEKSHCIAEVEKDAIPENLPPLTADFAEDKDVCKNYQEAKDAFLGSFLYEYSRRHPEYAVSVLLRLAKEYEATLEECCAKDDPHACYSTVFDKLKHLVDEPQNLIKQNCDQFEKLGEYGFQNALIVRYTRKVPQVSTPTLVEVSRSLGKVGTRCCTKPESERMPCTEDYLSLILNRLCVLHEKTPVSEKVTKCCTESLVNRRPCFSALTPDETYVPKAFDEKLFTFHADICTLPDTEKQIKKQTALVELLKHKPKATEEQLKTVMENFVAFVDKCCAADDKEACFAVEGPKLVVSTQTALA

For the compound `CCc1cccc(NC(=O)O[C@H]2[C@H](OC(=O)Nc3ccccc3-c3ccccc3)[C@@H](OC(=O)Nc3ccccc3-c3ccccc3)[C@@H](OC)O[C@@H]2CO)c1`, the composite z-score is 0.81 with Albumin (Bos taurus); 0.13 in [2]; -0.0238 in experiment [3]; 0.704 in experiment [4]; 2.8 in experiment [5]; 0.219 in experiment [6]. The values for the composite z-score (in the experiment with Sam68 (KHDRBS1); in [7]; in [8]) were 1.3, -0.229 and 1.07, respectively. Also, the composite Z-score in [1] is 0.237 (inactive).

`CC1CC/C=C\[C@H]2OC34C=CCN(C(C)(C)C)C(=O)[C@H]3N(CCO)C(=O)[C@@H]4C2C(=O)O1` (stereo not given in full): the composite z-score in the experiment with Albumin (Bos taurus) is 0.922; in [2] it was -0.341; in [3] it was -0.148; in [4], 0.917; in experiment [5] it was 1.08; in experiment [6] it was 1.41. The composite z-score in the experiment with Sam68 (KHDRBS1) is -0.719; in experiment [7], -1.31; in [8], -2.33. For the same compound, the composite Z-score in experiment [1] is 0.108 (inactive).

For `CCOC(=O)C1=C[C@@H](C(C)(C)C)N(S(=O)(=O)c2ccc(C)cc2)[C@H]1c1ccc(F)cc1`, the composite z-score with Albumin (Bos taurus) was 0.316; in experiment [2] it was 0.169; in [3], -0.0254; in experiment [4] it was 0.287; in experiment [5] it was 1.61; in experiment [6], 0.397. Further, the composite z-score was 1.29 with Sam68 (KHDRBS1), 0.16 in experiment [7] and 0.819 in [8]. The composite Z-score in experiment [1] is -0.171 (inactive).

Turning to `CC(C)(C)OC(=O)CC[C@]1(C(=O)N2CCOCC2)N=C(c2ccc(OCCCO)cc2)O[C@H]1c1ccccc1N=[N+]=[N-]`, the composite z-score was determined as 0.55 in the experiment with Albumin (Bos taurus); 0.133 in experiment [2]; 0.119 in experiment [3]; 0.743 in experiment [4]; 2.36 in [5]; 0.947 in experiment [6]. Further, the composite z-score was 1.28 in the experiment with Sam68 (KHDRBS1), -0.135 in experiment [7] and 0.973 in experiment [8]. Besides, in experiment [1], the composite Z-score was 0.103 (inactive).

`CCOC(=O)C[C@H]1[C@H](OC(=O)c2ccc(-c3ccccc3)cc2)[C@@H](NC(=O)Cc2ccc(OC)cc2)c2cc(OCCCO)ccc2N1C(=O)c1ccccc1`: the composite z-score in the experiment with Albumin (Bos taurus) was 0.167; in experiment [2], 0.15; in [3] it was -0.135; in [4], -0.0516; in [5], 0.614; in experiment [6], -0.105. Moreover, the composite z-score was 0.264 with Sam68 (KHDRBS1), -0.348 in experiment [7] and 0.0776 in [8]. The composite Z-score in experiment [1] is 0.0175 (inactive).

Turning to `CC(C)C(CO)N1C(=O)[C@@H]2C3C(=O)OCCC/C=C\[C@H]3OC23C=CCN(CCN2CCOCC2)C(=O)[C@@H]13` (stereo not given in full), the composite z-score in the experiment with Albumin (Bos taurus) is 0.692; in [2], -0.21; in experiment [3] it was -0.0928; in experiment [4], 0.463; in [5], -0.301; in experiment [6], 0.395. For the same compound, the composite z-score is -0.362 in the experiment on Sam68 (KHDRBS1), -0.254 in experiment [7] and -0.724 in experiment [8]. Besides, the composite Z-score in experiment [1] is -0.298 (inactive).

With `COC(=O)c1c(CC[C@@H](CO)NC(=O)NCCn2cc(C3(O)CCCC3)nn2)oc(C(C)=O)c1C(=O)OC`, the composite z-score with Albumin (Bos taurus) was 0.351; in experiment [2], -0.209; in experiment [3] it was -0.128; in [4], 0.745; in [5], 0.603; in experiment [6], -0.108. Further, the composite z-score with Sam68 (KHDRBS1) was 0.492; in experiment [7], -0.505; in [8] it was -0.027. The composite Z-score in experiment [1] was -0.79 (inactive).

As to `CCC(CC)C(O)C1C=CC2C(=O)NC(=O)C2N1Nc1ccccn1` (stereo not given), the composite z-score with Albumin (Bos taurus) is 0.958; in experiment [2] it was -0.0219; in experiment [3], -0.0438; in [4], 0.763; in experiment [5] it was 0.864; in experiment [6], -0.019. Further, the composite z-score with Sam68 (KHDRBS1) was determined as 0.0905; in experiment [7], 0.416; in experiment [8], 0.228. In experiment [1], the composite Z-score is -0.248 (inactive).

Regarding `[N-]=[N+]=NCc1ccccc1[C@@H]1OC(c2ccc(OCCCO)cc2)=N[C@]1(Cc1ccccc1)C(=O)NCC(O)CO` (stereo not given in full), the composite z-score in the experiment with Albumin (Bos taurus) amounted to 1.05; in experiment [2], 0.271; in experiment [3], 0.109; in experiment [4], 0.546; in experiment [5], 3.09; in [6] it was 1.18. For the same compound, the results for the composite z-score (in the experiment with Sam68 (KHDRBS1); in [7]; in experiment [8]) were 1.22, -0.549 and 0.306, respectively. Also, in experiment [1], the composite Z-score was 1.57 (inactive).

For `COCCOC(=O)N1C(=O)[C@@]2(c3cc(C#CCNC(N)=O)ccc31)[C@H](C(=O)Nc1nc3ccccc3s1)[C@H]1C(=O)O[C@H](c3ccccc3)[C@H](c3ccccc3)N1[C@@H]2c1ccc(OCCO)cc1`, the composite z-score in the experiment with Albumin (Bos taurus) is -0.28; in experiment [2], 0.0952; in [3] it was 0.0949; in experiment [4], 0.382; in experiment [5], 0.481; in experiment [6], 0.422. In addition, the composite z-score in the experiment with Sam68 (KHDRBS1) is 1.1; in experiment [7], 1.34; in experiment [8], 0.994. In experiment [1], the composite Z-score was -0.335 (inactive).

For `CC(C)[Si]1(C(C)C)O[C@@H](c2ccccc2)c2cc(-c3ccc(-c4ccc(Cl)c(Cl)c4)o3)nc(-c3ccccc3)c21`, the composite z-score with Albumin (Bos taurus) is 0.473; in experiment [2], -0.0918; in experiment [3] it was -0.133; in [4] it was 0.233; in [5] it was 0.308; in [6], 0.0588. In addition, the composite z-score is 0.278 in the experiment with Sam68 (KHDRBS1), -0.432 in experiment [7] and 0.989 in experiment [8]. The composite Z-score in experiment [1] is -0.0194 (inactive).

For `CC(C)C(=C=CC[C@H](O)c1ccc(OCCO)cc1)CCO`, the composite z-score with Albumin (Bos taurus) was 0.467; in [2], -0.116; in [3] it was -0.174; in experiment [4] it was 0.228; in experiment [5], 1.83; in experiment [6], 0.182. Further, the composite z-score was found to be 1.28 in the experiment on Sam68 (KHDRBS1), 0.489 in experiment [7] and 0.549 in experiment [8]. Besides, the composite Z-score in experiment [1] was -0.435 (inactive).

For `COc1cc2c(cc1O)C(C1CC1)N(Cc1sc3ccccc3c1Cl)CC2` (stereo not given), the composite z-score was 0.718 with Albumin (Bos taurus); -0.152 in [2]; -0.0984 in [3]; 0.76 in experiment [4]; 2.69 in [5]; 0.862 in experiment [6]. For the same compound, the composite z-score with Sam68 (KHDRBS1) amounted to 0.888; in experiment [7], 0.185; in [8], 0.0387. In addition, the composite Z-score in [1] was -0.909 (inactive).

As for `COC(=O)[C@@]1(Cc2ccccc2)[C@H]2c3cc(C(=O)N(C)C)n(Cc4ccsc4Br)c3C[C@H]2CN1C(=O)c1ccccc1`, the composite z-score in the experiment with Albumin (Bos taurus) was 0.928; in experiment [2], 0.501; in experiment [3], -0.0597; in experiment [4], 0.586; in experiment [5] it was 2.66; in experiment [6], -0.0415. The figures for the composite z-score (in the experiment with Sam68 (KHDRBS1); in [7]; in experiment [8]) were 1.21, -1.03 and 0.883, respectively. Further, the composite Z-score in experiment [1] was -0.502 (inactive).

Consider `COc1ccc(CCNC(=O)[C@@]2(Sc3ccc(C)cc3)CC(=O)N(C(C)C)[C@@H]2c2ccc(CO)cc2I)cc1`, for which the composite z-score was -0.235 in the experiment with Albumin (Bos taurus); -0.0647 in [2]; 0.0118 in experiment [3]; 0.304 in [4]; 1.04 in experiment [5]; 0.648 in [6]. In addition, the composite z-score in the experiment on Sam68 (KHDRBS1) was 0.0063; in experiment [7], -0.578; in [8], -0.613. For the same compound, the composite Z-score in experiment [1] is -0.174 (inactive).

On to `CC(C)NC(=O)[C@@]1(c2ccc([N+](=O)[O-])cc2)CC(=O)N(C2CCCCC2)[C@@H]1c1ccc(CO)cc1I`, for which the composite z-score in the experiment with Albumin (Bos taurus) was 0.0092; in experiment [2], -0.0647; in experiment [3], 0.083; in experiment [4], 0.421; in experiment [5], 1.27; in experiment [6] it was 0.321. For the same compound, the composite z-score with Sam68 (KHDRBS1) is 0.93; in experiment [7] it was -0.589; in experiment [8] it was 0.347. Moreover, the composite Z-score in experiment [1] is 0.691 (inactive).
